The text below walks through data of PubChem BioAssay (NCI).

Structures are written as SMILES. Compounds without any hit were thinned out: in the full panel of roughly 79,000, 15% have a hit. A number with no mark means an inactive call. The source made the active and inactive calls. No stated cut-off is given here; in the data, active means growth inhibition above about 70%; inactive means the rest.

A short description of experiment [1]: NCI Yeast Anticancer Drug Screen. Data for the rad50 strain (AID 155).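 Further: 0% = growth of vehicle-only cultures of the same strain.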 The conditions noted are these: S. cerevisiae rad50 strain growth inhibition; at 50.0 µM; stronger effect = higher value. In a few lines:
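Cells are treated with compound, grown, and their growth is then scored against vehicle-only cultures of the same repair-deficient yeast strain.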

A short description of experiment [2]: NCI Yeast Anticancer Drug Screen. Data for the mec2-1 strain (AID 157). Particulars: S. cerevisiae mec2-1 strain, at 50.0 µM, stronger effect = higher value. The method, boiled down: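 Vehicle-treated cultures served as reference for growth inhibition of compound-exposed mec2-1 yeast.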
A short description of experiment [3]: NCI Yeast Anticancer Drug Screen. Data for the sgs1 mgt1 strain (AID 161).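 Further: 0% = growth of cultures given vehicle only.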 Particulars: S. cerevisiae sgs1 mgt1 strain, at 50.0 µM, stronger effect = higher value. In a few lines:
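Read-out: growth inhibition vs vehicle controls. Cells: mutant yeast strain deficient in DNA damage repair.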

Experiment [4] can be described thus: NCI Yeast Anticancer Drug Screen. Data for the cln2 rad14 strain (AID 165).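 Further: 0% = growth equal to vehicle treated cultures.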 The conditions noted are these: S. cerevisiae cln2 rad14 strain, at 50.0 µM, stronger effect = higher value. In a few lines:
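Each compound was tested on cln2 rad14 yeast. Inhibition of growth was calculated against vehicle-exposed controls.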

The nature of experiment [5]: NCI Yeast Anticancer Drug Screen. Data for the bub3 strain (AID 167). The conditions noted are these: S. cerevisiae bub3 mutant strain, at 50.0 µM, stronger effect = higher value. The method, boiled down:
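Part of a panel of yeast mutants defective in DNA damage repair or cell cycle regulation. Each strain is grown with compound, and inhibition is calculated relative to solvent-treated cultures.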

The nature of experiment [6]: NCI Yeast Anticancer Drug Screen. Data for the mlh1 rad18 strain (AID 175). Particulars: S. cerevisiae mlh1 rad18 strain growth inhibition; at 50.0 µM; stronger effect = higher value. In a few lines:
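Vehicle-treated cultures served as the reference for growth inhibition in a yeast strain carrying DNA damage repair alterations exposed to each compound.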

Regarding `O=C(Nc1ccccc1)n1cc(-c2ccccn2)c(N2CCOCC2)n1`, the growth inhibition in experiment [1] is -4.6%; in experiment [2], -11.1%; in experiment [3], 6.15%; in experiment [4], -64.5%; in experiment [5], -12.9%; in experiment [6], -14.4%.

For `NC(=O)N/N=C1\CCn2cccc21`, the growth inhibition in experiment [1] was -10.8%; in experiment [2], 1%; in experiment [3] it was -3.25%; in experiment [4] it was -2.2%; in experiment [5] it was 1.1%; in experiment [6] it was -5.1%.

On to `COc1ccc(OC)c2cc3c(cc12)C(=O)c1ccccc1C3=O`, for which the growth inhibition was 10.6% in experiment [1]; 70.2% (active) in experiment [2]; 25.2% in experiment [3]; 90.7% (active) in experiment [4]; 94.6% (active) in experiment [5]; 46.9% in experiment [6].

Turning to `CCCCSc1nc2ccccc2c(=O)[nH]1`, the growth inhibition in experiment [1] was -10.7%; in experiment [2] it was -13%; in experiment [3], -4.6%; in experiment [4], 13.3%; in experiment [5], 9.3%; in experiment [6], 3.1%.

On to `COC(=O)[CH2][Ge]([c]1ccccc1)[c]1ccccc1.COC(=O)[CH2][Ge]([c]1ccccc1)[c]1ccccc1`, for which the growth inhibition is 15.8% in experiment [1]; 9.15% in experiment [2]; 37.3% in experiment [3]; -5% in experiment [4]; -12.2% in experiment [5]; -8.3% in experiment [6].

For `O=C(NNC(=O)c1ccc(Cl)c(Cl)c1)c1ccc(Cl)c(Cl)c1`, the growth inhibition in experiment [1] was -37.9%; in experiment [2], -56.5%; in experiment [3], -25.1%; in experiment [4], 6.15%; in experiment [5], -16.4%; in experiment [6] it was -33.1%.

Regarding `CCCNC1CC(n2cc(C)c(=O)[nH]c2=O)OC1CO` (stereo not given), the growth inhibition in experiment [1] was -11.4%; in experiment [2] it was -7.85%; in experiment [3], -25.3%; in experiment [4] it was -14.7%; in experiment [5] it was -31.8%; in experiment [6], -26.8%.

Take `C=CCNC(=O)C[n+]1cccc(C(=O)NC)c1`: the growth inhibition in experiment [1] was 22.6%; in experiment [2] it was 8.35%; in experiment [3], -9.15%; in experiment [4], -5.35%; in experiment [5], -0.45%; in experiment [6], -17.8%.

Regarding `O=C(C[n+]1cccc(C(=O)Nc2ccccc2)c1)Nc1ccc(Cl)cc1`, the growth inhibition in experiment [1] was -2.65%; in experiment [2], -0.7%; in experiment [3], -2.35%; in experiment [4], 0.35%; in experiment [5] it was 6.7%; in experiment [6] it was 7.35%.

Take `COc1ccc(NC(=O)CC(=O)NN)cc1`: the growth inhibition in experiment [1] was -5.4%; in experiment [2], -0.05%; in experiment [3], 3.4%; in experiment [4], -1.5%; in experiment [5], -9.55%; in experiment [6], 9.2%.

For the molecule `CN(Cc1ccccc1)C(=O)Nc1ccc(F)c([N+](=O)[O-])c1`, the growth inhibition in experiment [1] is 7.95%; in experiment [2], 28.6%; in experiment [3], 21.9%; in experiment [4] it was -4.2%; in experiment [5], 50.6%; in experiment [6], 16.2%.

Take `CC(C)NS(=O)(=O)c1ccccc1`: the growth inhibition in experiment [1] was 19.4%; in experiment [2], -3.1%; in experiment [3], 10.6%; in experiment [4], 6.75%; in experiment [5] it was 0.6%; in experiment [6], 26.9%.

Take `Cc1cc(-c2cc(C)c(N)cc2S(=O)(=O)O)c(S(=O)(=O)O)cc1N`: the growth inhibition in experiment [1] is -12.3%; in experiment [2], -23.4%; in experiment [3], -1.2%; in experiment [4], -3.2%; in experiment [5] it was 5.8%; in experiment [6], 1.15%.

Regarding `CN(C)NC(=S)NC12CC3CC(CC(C3)C1)C2`, the growth inhibition in experiment [1] is -15.3%; in experiment [2], -5.25%; in experiment [3] it was -10.2%; in experiment [4], -18.9%; in experiment [5] it was -2.8%; in experiment [6], 11.8%.

For the molecule `CN(C)c1ccc(/C=C(\NC(=O)c2ccccc2)c2nn(C)c(=O)o2)cc1`, the growth inhibition is -15.8% in experiment [1]; -4.8% in experiment [2]; -11.1% in experiment [3]; -20.9% in experiment [4]; -1.4% in experiment [5]; -22.6% in experiment [6].

As to `Cc1ccccc1NC(=O)Nc1ccc(Nc2ccccc2)cc1`, the growth inhibition in experiment [1] was -6.5%; in experiment [2] it was 32.2%; in experiment [3], 9.95%; in experiment [4] it was -11.6%; in experiment [5], 5.95%; in experiment [6] it was 25.5%.

Turning to `COc1ccccc1NC(=O)C1=C(C)NC(C)=C(C(=O)Nc2ccccc2OC)C1c1ccccc1Cl`, the growth inhibition in experiment [1] is 11.3%; in experiment [2] it was -4.4%; in experiment [3] it was 3.85%; in experiment [4], 17.9%; in experiment [5] it was -6.45%; in experiment [6] it was 23.4%.

`CCN(c1ccccc1)c1ncnc2nc[nH]c12`: the growth inhibition was 6.75% in experiment [1]; 0.75% in experiment [2]; -1.75% in experiment [3]; -28.9% in experiment [4]; 19.9% in experiment [5]; -5.5% in experiment [6].

For the molecule `CCOC(=O)c1ccc(NC(=O)Oc2ccc(C=O)cc2OC)cc1`, the growth inhibition in experiment [1] was 5.7%; in experiment [2], 5.3%; in experiment [3], 7.85%; in experiment [4] it was 11%; in experiment [5] it was 20.1%; in experiment [6], 7.2%.

On to `CN1CCOc2c1cnn(CCO)c2=O`, for which the growth inhibition is -52.2% in experiment [1]; -15.4% in experiment [2]; -22.4% in experiment [3]; -10.4% in experiment [4]; -4.2% in experiment [5]; -7.6% in experiment [6].
